Among the data in PubChem BioAssay AID493174 (National Center for Advancing Translational Sciences (NCATS), 2011) are Potency values, retold here.

Results filed as inconclusive are left out. Active and inactive are the calls of the source. Calls follow the shape of the dose curve; as a rule, active = well fitted inhibition curve with a large enough effect; inconclusive = small, poorly fitted or top-dose-only effect; inactive = flat fitted curve, though single readings scatter.

A short description of the experiment: Confirmatory Assay for General miRNAs Modulators and/or Inhibitors/Activators of miR-21: second round cherrypicks. The following applies: HeLa miR-21 FLuc reporter, luciferase luminescence, 48 h; series mostly up to 38.3 µM. From the text:
MLPCN Grant: 1 R21 NS059478-01 Assay Provider: Qihong Huang, The Wistar Institute NCGC Assay Overview: MicroRNAs (miRNAs) are endogenously encoded small (~20-25 nucleotides), nonprotein-coding RNAs that are involved in post-transcriptional repression of target messenger RNAs (mRNAs) (Le and Hannon, 2004). Estimated to be involved in the regulation of 30% of all protein-coding mRNAs (Filipowicz et al., 2008), miRNAs play a significant role in many biological processes including cellular differentiation and tissue development (Ghildiyal and Zamore, 2009).
NCGC Assay Protocol Summary: Reagents: HeLa cells stably expressing firefly luciferase (FLuc) under the control of a CMV promoter (upstream) and a miR-21 binding sequence directly downstream of the gene. These cells endogenously express miR-21. Control compounds used were compound C3 (provided by collaborator), N6-phenyladenosine (MP Biomedicals, 0215379625), and DMSO. Assay Summary: 6uL of HeLa miR-21-FLuc cells in assay buffer (DMEM, Invitrogen #21063-029; 10% FBS, HyClone #SH30071.03) were dispensed at 2000cells/well (3.3 x 10^5 cells/mL) into Greiner solid-white TC-treated 1536-well plates using a Multidrop Combi (Thermo Fisher Scientific). Plates were incubated for one hour at 37 degree Celsius, 95% humidity, 5% CO2. These assay plates were then treated with 23nL of compound or DMSO using a Kalypsys pin tool, which allows for delivery of a 24-point titration of each compound to the assay plate, with a final compound concentration ranging from approximately 40uM to 5pM. Assay plates were then incubated for 48 hours. After incubation, plates were allowed to come to RT for one hour prior to delivery of 3uL of 3X luciferase detection reagent. After a 15 minute incubation to allow for cell lysis, luciferase activity was measured using a ViewLux CCD imager (PerkinElmer), with an average exposure time of 2-12 seconds. Keywords: NIH Roadmap, MLPCN, MLSMR, qHTS, miR-21, microRNA, firefly luciferase, FLuc.
With `CC(=O)O[C@H]1C[C@@]2(C)[C@@H](C[C@@H](O)[C@H]3[C@@]4(C)CC[C@@H](O)[C@@H](C)C4CC[C@@]32C)/C1=C(\CCC=C(C)C)C(=O)O` (stereo partly drawn), the Potency result is “inactive”.
The result for `CCc1cc(C(=O)Nc2ccccc2)cs1` reads 3.18 µM (active).
The result for `COc1ccc(N2C(=O)c3ccccc3NC2c2ccc(OC)c(Cn3nnc4ccccc43)c2)cc1` (stereo not drawn) reads 12.6 µM (active); that for `CCOC(=O)C1CCN(C(=O)c2ccc(-n3ccc4ccccc43)s2)CC1`, 11.3 µM (active); that for `CCC(C)C(=O)N1CCCC(c2nc(-c3cccs3)no2)C1` (stereo not drawn), 12.6 µM (active).
In the case of `COc1ccccc1N1CCN(C(=O)c2nc(-c3ccc(C)cc3)n3c2CCCCC3)CC1` it was “inactive”.
Consider `Cc1ccc(NC(=O)c2ccc(-c3ccccc3)s2)cc1`, for which the Potency was 5.65 µM (active).
In the case of `O=C(Nc1sc2c(c1C(=O)NCc1ccco1)CCCC2)c1cc(=O)c2ccccc2o1` it was 5.65 µM (active); in that of `Cc1cc(C)c2c(N)c(C(=O)Nc3ccccc3C(F)(F)F)sc2n1`, 20 µM (active).
For the molecule `Cc1ccccc1NC(=O)c1cc2c([nH]c1=O)CC(C)(C)CC2=O`, the Potency was 0.711 µM (active).
With `Cc1cccc(NC(=O)Nc2ccc(Br)cc2)n1`, the Potency is 2.52 µM (active).
The result for `CC(=O)c1ccc(Oc2ncnc3c2oc2ccccc23)cc1` reads 4 µM (active); that for `CCC(=O)Nc1sc(C(=O)Nc2ccccc2)c(C)c1C(=O)OC`, 2.25 µM (active); that for `CCC(C)NC(=O)CCCn1c(=O)c2cccn2c2ccccc21` (stereo not drawn), “inactive”.
The result for `COC(=O)c1ccccc1NC(=O)Nc1cc(C(C)(C)C)on1` reads 5.65 µM (active); that for `Cc1ccc(C(=O)Nc2ccc3c(c2)ncn3C)cc1`, 7.11 µM (active); that for `CCC(CC)C(=O)Nc1nnc(S(=O)(=O)N2CCCCCC2)s1`, “inactive”.
The result for `C/C(=N/NC(=O)c1ccccc1)c1ccc(NC(=O)C(F)(F)F)cc1` reads “inactive”; that for `CC(=O)N1CCc2cc(CNC(=O)Cc3ccc(F)cc3)ccc21`, 11.3 µM (active).
As to `CCCOc1ccc(OC(=O)c2ccc(-c3ccc(CCC)cn3)cc2)cc1`, the Potency is 1.26 µM (active).
The result for `COCCNC(=O)c1ccc2c(c1)ncn2-c1ccc(F)c(F)c1` reads 22.5 µM (active); that for `CCOC(=O)c1cccc(NC(=O)c2cc(CN3CCCC3)on2)c1`, 1 µM (active); that for `CN(c1ccccc1)S(=O)(=O)c1nnc(NC(=O)c2ccco2)s1`, “inactive”.
The result for `CCCCN1CCc2c([nH]c3ccccc23)C1=O` reads 12.6 µM (active); that for `O=C(NC1CCCCCC1)C1CCN(C(=O)N2CCOc3ccc(Cl)cc32)CC1`, “inactive”.
As to `CC(C)c1cc(C(=O)Nc2cccnc2)no1`, the Potency was 3.18 µM (active).
As for `COc1ccc(Nc2nc(C)c3ccccc3n2)cc1`, the Potency was 6.34 µM (active).
In the case of `Cc1ccc(-c2cc(C(=O)NCC3CCCO3)no2)cc1` (stereo not drawn) it was 4.49 µM (active).
